We go through 54 compounds from ChEMBL document CHEMBL4513216, “Probing the Open Global Health Chemical Diversity Library for Multistage-Active Starting Points for Next-Generation Antimalarials” (ACS Infect Dis, 2020).

About 8,600 (12%) of roughly 69,000 compounds showed an effect of 50% or more. This excerpt belongs to a sample that is enriched for strong results.

This test concerns Plasmodium berghei. As to the kind of experiment: Screen against P. berghei liver stage (PbLuc), transformed with Luciferase, at 10uM. It is filed as functional, HepG2. The conditions noted are these: tested at 10 uM.
As for `CCc1nnsc1C(=O)N1CCCN(Cc2ccc(F)cc2)CC1`, the INHIBITION turned out to be -0.219%. To `CCOC(=O)CCCNc1nc(C(C)(C)C)nc2c1cnn2C` belongs 27.9%; to `Cc1ccsc1C(=O)NCc1ccnc(C2CCCOC2)n1` (centres undefined), 5.1%. To `O=C(NCCn1ccc(-c2ccccn2)n1)c1ccncc1` belongs 31.2%; to `CCOC1Sc2nnc(C)n2N=C1c1ccc(Cl)cc1` (centres undefined), 31.8%; to `CCN(Cc1nc(-c2ccco2)no1)Cc1cccc2c1OCO2`, 55%. On to `Cc1ccc(-c2cc(N)c(=O)n(CC(=O)NC3CCCC3)n2)s1`, for which the INHIBITION is reported as 6.32%.

Consider `COc1ccc(CN2CC[C@@H]3CN(S(C)(=O)=O)CCO[C@@H]3C2)cc1`, for which the INHIBITION is recorded as -0.804%.

Regarding `O=C(Nc1ccccc1F)C1=NOC2(CCNCC2)C1`, the INHIBITION came out at -18.5%. As for `Cc1ccc2c(c1)c(C)cc(=O)n2CCC#N`, the INHIBITION is reported as 11.2%. `CCc1ncc2c(n1)CN(CCCc1nc3ccccc3o1)CC2`: the INHIBITION turned out to be 38.5%.

In the case of `Clc1cc(CN2CCCC(Cn3cncn3)C2)c2ncccc2c1` (centres undefined), the INHIBITION is 76.2%. The result for `CCc1nc2c(N3CCCC(c4nccn4CCOC)C3)ncnc2o1` (centres undefined) reads 29.1%. The result for `CC(C)Cn1cncc1-c1nc2c([nH]1)CC(C)(C)CNC2=O` reads -109%; that for `CCN(CC)CCn1ccnc1-c1cccc(O)c1`, -18.8%; that for `Cn1cc(NC(=O)CNC(=O)N2CCN(c3ccc(Cl)cc3)CC2)cn1`, 28.5%.

For `c1csc(CN2CCCn3cnc(COCC4CC4)c3C2)n1`, the INHIBITION was 37.8%. The result for `CCCS(=O)(=O)N1C[C@H](N(C)Cc2ccco2)[C@@H]2OCCC[C@@H]21` reads 40.4%; that for `COc1ccc(CN2CC[C@@H](O)[C@@H]2Cc2cnn(C)c2)cc1`, 33.4%; that for `Cn1ccnc1CN1CCC2(CC1)CCN(c1cncnc1)C2=O`, 8.93%. To `CSc1ncc(C(=O)N2CCN(c3ccccc3C)CC2C)cn1` (centres undefined) belongs 44.8%; to `COc1ccccc1C(C)N1CCN(S(C)(=O)=O)CC1` (centres undefined), 51.1%. To `O=C(CCN1C[C@H]2CC[C@@H]1C2)N1CCN(c2cccc(Cl)c2)C(=O)C1` belongs -6.94%.

In the case of `Cn1nc(C2CN(S(C)(=O)=O)C2)c2nccnc21`, the INHIBITION was 35.2%. Regarding `Cc1ccc(C2NC(=O)c3cc(C(C)C)sc3N2)cc1` (centres undefined), the INHIBITION is recorded as -4.92%. Take `O=C(c1cc[nH]n1)N1CC[C@@H]2CN(Cc3cccnc3)S(=O)(=O)[C@@H]2CC1`: the INHIBITION stood at 76.4%. To `OC1(CN2CCCC2)COCCN(c2cc(C(F)(F)F)ccn2)C1` (centres undefined) belongs -16%.

Regarding `Cc1sc2nc(C(F)(F)F)nc(N3CCN(S(C)(=O)=O)CC3)c2c1C`, the INHIBITION is recorded as 55%. The result for `NC(=O)c1cnc2n1CCN(C(=O)c1ccc(Cn3cccc3)cc1)C2` reads 15.5%; that for `Cn1cccc1CN(C(=O)CC(CC(=O)O)c1cccs1)C1CC1` (centres undefined), -42.1%; that for `O=c1[nH][nH]c2cn(-c3ccc(Br)cc3)c(=O)n12`, 46.4%.

In the case of `Cc1cccc(N2CCc3ncc(CNS(C)(=O)=O)n3CC2)n1`, the INHIBITION is given as 22.4%. To `Cc1cc2nc(SCC(=O)N3CCOCC3)n(CCC(C)C)c(=O)c2[nH]1` belongs 45.8%; to `CCNc1ncc(C(=O)NC2CCOCC2)cn1`, 1.94%.

As to `COc1cc(C(=O)N(Cc2cnn(C)c2)C(C)C)ccc1C`, the INHIBITION is on record as 14.1%.

Take `Cc1ccccc1Cc1nc(CSc2nnc(N)n2C)no1`: the INHIBITION is on record as 10.7%. For the compound `Cc1nnc(CN2C[C@H](NC(=O)CC3CCCC3)[C@@H](C3CC3)C2)s1`, the INHIBITION was found to be 64.7%.

In the case of `CCC(CO)NCc1ccc(-c2ccccc2)o1` (centres undefined), the INHIBITION was determined as 50.8%. For the compound `CCOc1ncccc1NC(=O)N1CCN(Cc2ccncc2)CC1`, the INHIBITION was 18.75%. Turning to `Cc1nnc(Nc2cccc(C3CCN(Cc4ncc[nH]4)CC3)n2)s1`, the INHIBITION stood at -12.9%. For `Cc1cnn(C2CCCN(C(=O)c3cccc4c3OCO4)C2)c1` (centres undefined), the INHIBITION worked out at 56.6%. In the case of `Cc1nc(C)c(CN2CCC(N(C)Cc3noc(C4CC4)n3)C2)s1` (centres undefined), the INHIBITION was -19.9%. With `Cc1cccc(OCCC(=O)N(C)CCNS(C)(=O)=O)c1C`, the INHIBITION was 7.11%. For the compound `CN(C)Cc1nn(C)c2c1CCN(C(=O)CC1CC1)C2`, the INHIBITION was determined as -4.99%. The result for `COc1ncccc1CN1CCC2(CCCN2S(C)(=O)=O)CC1` reads 45.2%. On to `CCCS(=O)(=O)NCc1nc(C)cc(N2CCCC2)n1`, for which the INHIBITION is reported as 56.6%. `CC(=O)NCCC1CCCCN1S(=O)(=O)c1cccc(F)c1` (centres undefined): the INHIBITION is listed as -40.5%.

On to `Cc1nc(CN2CCN(c3ncnc4ccccc34)CC2)no1`, for which the INHIBITION stood at 94.1%. The result for `CN(Cc1cccc2cccnc12)C1CCS(=O)(=O)C1` (centres undefined) reads 36%; that for `Cc1cc(Nc2ccc(F)cn2)cc(C2CCN(Cc3ncc[nH]3)C2)n1` (centres undefined), 42.6%; that for `CS(=O)(=O)Cc1noc(CN2CCc3c(Cl)cccc3C2)n1`, 82.5%. To `CN(Cc1nccn1C)c1ccc(-c2nccn2C)nn1` belongs -84.1%; to `CCc1ccc(NC(=O)C2OC(c3cccs3)=NN2C(C)=O)cc1` (centres undefined), 52.1%; to `O=C(c1ccn(-c2ccccc2Cl)n1)N1CCCSCC1`, -15.3%.
